Test [1] can be described thus: NCI Yeast Anticancer Drug Screen. Data for the rad50 strain (AID 155).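 Further: 0% = growth of vehicle-only cultures of the same strain.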 Particulars: S. cerevisiae rad50 strain growth inhibition, hits give high values. Put shortly:
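DNA repair mutant yeast, compound exposure, growth read-out; inhibition is taken relative to vehicle.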

A short description of test [2]: NCI Yeast Anticancer Drug Screen. Data for the mec2-1 strain (AID 157). Particulars: S. cerevisiae mec2-1 strain, hits give high values. An outline of the steps:
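Using mec2-1 yeast: add compound, measure growth, express inhibition versus vehicle-treated cultures.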

A short description of test [3]: NCI Yeast Anticancer Drug Screen. Data for the sgs1 mgt1 strain (AID 161).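 Further: 0% = growth of cultures given vehicle only.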 Particulars: S. cerevisiae sgs1 mgt1 strain, hits give high values. Put shortly: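 Percent growth inhibition was derived by comparing compound-exposed mutant yeast with vehicle-exposed cultures. The strain carries alterations in DNA damage repair.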
A short description of test [4]: NCI Yeast Anticancer Drug Screen. Data for the cln2 rad14 strain (AID 165).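 Further: 0% = growth equal to vehicle treated cultures.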 To be noted: S. cerevisiae cln2 rad14 strain, hits give high values. An outline of the steps: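 Yeast strain cln2 rad14, bearing defects in cell cycle control and DNA repair, serves as the test system; values reflect growth inhibition compared with vehicle.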
Test [5] is described as follows: NCI Yeast Anticancer Drug Screen. Data for the bub3 strain (AID 167). To be noted: S. cerevisiae bub3 mutant strain, hits give high values. An outline of the steps: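 In this screen, a yeast mutant lacking normal mitotic checkpoint function is challenged with compound. Relative growth versus vehicle gives the inhibition value.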
Test [6] in a line: NCI Yeast Anticancer Drug Screen. Data for the mlh1 rad18 strain (AID 175). To be noted: S. cerevisiae mlh1 rad18 strain growth inhibition, hits give high values. Put shortly: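 Steps: expose repair-defective yeast to compound; measure growth; express inhibition against vehicle-treated controls.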
The mark [7] stands for this setting: at 5.0 µM (retest, dose inferred, filed as 0.5).
The mark [8] stands for this setting: at 50.0 µM (retest, dose inferred, filed as 5.0).

Compounds without any hit were thinned out: in the full panel of roughly 79,000, 15% have a hit. Unmarked numbers belong to inactive results. Active and inactive are the calls of the source. No stated cut-off is given here; in the data, active means growth inhibition above about 70%; inactive means the rest.

For `CC(=O)Oc1cccc2c(C(=O)CCl)ccnc12`, the growth inhibition was 87% (active) in test [1] (setting [7]); 99% (active) in test [1] (setting [8]); 99.1% (active) in test [1] (at 50.0 µM); 86% (active) in test [2] (setting [7]); 99% (active) in test [2] (setting [8]); 95% (active) in test [2] (at 50.0 µM). Further, the growth inhibition was 96% (active) in test [3] (setting [7]); 99% (active) in test [3] (setting [8]); 99.2% (active) in test [3] (at 50.0 µM); 15% in test [4] (setting [7]); 99% (active) in test [4] (setting [8]); 92% (active) in test [4] (at 50.0 µM). Further, the growth inhibition in test [5] (setting [7]) was 90% (active); in test [5] (setting [8]) it was 18%; in test [5] (at 50.0 µM) it was 95.3% (active); in test [6] (setting [7]), 73% (active); in test [6] (setting [8]), 99% (active); in test [6] (at 50.0 µM), 98.8% (active).
In the case of `CCC(C)n1c(C)nc2c(N)cc(C(F)(F)F)cc21` (stereo not given), the growth inhibition in test [1] (setting [7]) was 0%; in test [1] (setting [8]), 11%; in test [1] (at 50.0 µM), 74% (active); in test [2] (setting [7]), 3%; in test [2] (setting [8]), 30%; in test [2] (at 50.0 µM), 95.8% (active). For the same compound, the growth inhibition is 4% in test [3] (setting [7]); 38% in test [3] (setting [8]); 93.7% (active) in test [3] (at 50.0 µM); 1% in test [4] (setting [7]); 8% in test [4] (setting [8]); 98.8% (active) in test [4] (at 50.0 µM). Further, the growth inhibition in test [5] (setting [7]) is -4%; in test [5] (setting [8]), 9%; in test [5] (at 50.0 µM) it was 98% (active); in test [6] (setting [7]), 0%; in test [6] (setting [8]) it was 28%; in test [6] (at 50.0 µM) it was 94.5% (active).
Regarding `CCC1C(c2ccccc2O)c2cc3c(cc2OC1N1CCOCC1)OCO3` (stereo not given), the growth inhibition in test [1] (setting [7]) is -18%; in test [1] (setting [8]), 98% (active); in test [1] (at 50.0 µM) it was 85.9% (active); in test [2] (setting [7]), -32%; in test [2] (setting [8]), 99% (active); in test [2] (at 50.0 µM), 88.3% (active). Also, the growth inhibition in test [3] (setting [7]) was -42%; in test [3] (setting [8]), 98% (active); in test [3] (at 50.0 µM), 88.2% (active); in test [4] (setting [7]) it was 9%; in test [4] (setting [8]), 99% (active); in test [4] (at 50.0 µM), 88.9% (active). Besides, the growth inhibition in test [5] (setting [7]) is -50%; in test [5] (setting [8]), 99% (active); in test [5] (at 50.0 µM), 88.8% (active); in test [6] (setting [7]), -13%; in test [6] (setting [8]) it was 98% (active); in test [6] (at 50.0 µM) it was 91.2% (active).
For the compound `CCCCCCCCCCCCCCCC(=O)N1CC[N+](C)(CC2=CC3(Cl)C(Cl)=C(Cl)C2(Cl)C3(Cl)Cl)CC1` (stereo not given), the growth inhibition in test [1] (setting [7]) was 99% (active); in test [1] (setting [8]) it was 99% (active); in test [1] (at 50.0 µM) it was 98.8% (active); in test [2] (setting [7]) it was 99% (active); in test [2] (setting [8]), 99% (active); in test [2] (at 50.0 µM) it was 99.2% (active). For the same compound, the growth inhibition was 98% (active) in test [3] (setting [7]); 99% (active) in test [3] (setting [8]); 99.2% (active) in test [3] (at 50.0 µM); 96% (active) in test [4] (setting [7]); 98% (active) in test [4] (setting [8]); 98.5% (active) in test [4] (at 50.0 µM). The growth inhibition is 99% (active) in test [5] (setting [7]); 99% (active) in test [5] (setting [8]); 98.8% (active) in test [5] (at 50.0 µM); 99% (active) in test [6] (setting [7]); 99% (active) in test [6] (setting [8]); 98.7% (active) in test [6] (at 50.0 µM).
On to `COc1ccc2sc3c(C)ccc(NCC4CCCN5CCCCC45)c3c(=O)c2c1` (stereo not given), for which the growth inhibition in test [1] (setting [7]) was 42%; in test [1] (setting [8]), 81% (active); in test [1] (at 50.0 µM), 97.2% (active); in test [2] (setting [7]) it was 12%; in test [2] (setting [8]) it was 88% (active); in test [2] (at 50.0 µM), 99.6% (active). The growth inhibition was 32% in test [3] (setting [7]); 76% (active) in test [3] (setting [8]); 99.3% (active) in test [3] (at 50.0 µM); 16% in test [4] (setting [7]); 85% (active) in test [4] (setting [8]); 99.2% (active) in test [4] (at 50.0 µM). For the same compound, the growth inhibition in test [5] (setting [7]) is 21%; in test [5] (setting [8]), 92% (active); in test [5] (at 50.0 µM), 99.5% (active); in test [6] (setting [7]), 27%; in test [6] (setting [8]), 81% (active); in test [6] (at 50.0 µM) it was 99.4% (active).
On to `CCCCNc1ccc(-c2c(N)nc(N)nc2CC)cc1[N+](=O)[O-]`, for which the growth inhibition in test [1] (setting [7]) was -7%; in test [1] (setting [8]) it was 0%; in test [1] (at 50.0 µM), 62.4%; in test [2] (setting [7]) it was -16%; in test [2] (setting [8]), 2%; in test [2] (at 50.0 µM), 17.6%. Moreover, the growth inhibition is -9% in test [3] (setting [7]); 15% in test [3] (setting [8]); 57% in test [3] (at 50.0 µM); -34% in test [4] (setting [7]); 8% in test [4] (setting [8]); 27.1% in test [4] (at 50.0 µM). Also, the growth inhibition in test [5] (setting [7]) is -4%; in test [5] (setting [8]), -1%; in test [5] (at 50.0 µM) it was -0.35%; in test [6] (setting [7]), -9%; in test [6] (setting [8]), -16%; in test [6] (at 50.0 µM), 62.8%.
On to `O=[N+]([O-])/C=C/c1cc2c(ccc3ccccc32)[nH]1`, for which the growth inhibition was 61% in test [1] (setting [7]); 98% (active) in test [1] (setting [8]); 82.7% (active) in test [1] (at 50.0 µM); 94% (active) in test [2] (setting [7]); 95% (active) in test [2] (setting [8]); 92.2% (active) in test [2] (at 50.0 µM). In addition, the growth inhibition was 88% (active) in test [3] (setting [7]); 98% (active) in test [3] (setting [8]); 94.5% (active) in test [3] (at 50.0 µM); 37% in test [4] (setting [7]); 92% (active) in test [4] (setting [8]); 93.3% (active) in test [4] (at 50.0 µM). For the same compound, the growth inhibition in test [5] (setting [7]) is 96% (active); in test [5] (setting [8]), 98% (active); in test [5] (at 50.0 µM) it was 90.7% (active); in test [6] (setting [7]) it was 87% (active); in test [6] (setting [8]), 97% (active); in test [6] (at 50.0 µM), 89% (active).
With `ON(C(=Nc1ccc(Cl)cc1)c1ccccc1)c1ccccc1`, the growth inhibition in test [1] (setting [7]) is -10%; in test [1] (setting [8]), 98% (active); in test [1] (at 50.0 µM) it was 98% (active); in test [2] (setting [7]), 7%; in test [2] (setting [8]) it was 99% (active); in test [2] (at 50.0 µM) it was 99.2% (active). The growth inhibition in test [3] (setting [7]) was -5%; in test [3] (setting [8]), 99% (active); in test [3] (at 50.0 µM), 99% (active); in test [4] (setting [7]), -11%; in test [4] (setting [8]) it was 98% (active); in test [4] (at 50.0 µM), 99.2% (active). The growth inhibition in test [5] (setting [7]) is 7%; in test [5] (setting [8]), 98% (active); in test [5] (at 50.0 µM), 98.8% (active); in test [6] (setting [7]) it was 9%; in test [6] (setting [8]) it was 99% (active); in test [6] (at 50.0 µM) it was 99% (active).
Regarding `O=[N+]([O-])c1cccc(/C=N/Nc2ccc3ccccc3n2)c1O`, the growth inhibition in test [1] (setting [7]) was 30%; in test [1] (setting [8]), 20%; in test [1] (at 50.0 µM), 98% (active); in test [2] (setting [7]) it was 1%; in test [2] (setting [8]) it was -23%; in test [2] (at 50.0 µM), 98.8% (active). Also, the growth inhibition was 26% in test [3] (setting [7]); 24% in test [3] (setting [8]); 97.4% (active) in test [3] (at 50.0 µM); 1% in test [4] (setting [7]); 3% in test [4] (setting [8]); 93.3% (active) in test [4] (at 50.0 µM). The growth inhibition was 2% in test [5] (setting [7]); 7% in test [5] (setting [8]); 97.8% (active) in test [5] (at 50.0 µM); 16% in test [6] (setting [7]); 14% in test [6] (setting [8]); 97.5% (active) in test [6] (at 50.0 µM).
As for `O=C1C=CC(=O)c2cc(Sc3ccccc3)c(=O)ccc21`, the growth inhibition was 16% in test [1] (setting [7]); 37% in test [1] (setting [8]); 81.2% (active) in test [1] (at 50.0 µM); 29% in test [2] (setting [7]); 38% in test [2] (setting [8]); 42.2% in test [2] (at 50.0 µM). Besides, the growth inhibition in test [3] (setting [7]) was 25%; in test [3] (setting [8]), 98% (active); in test [3] (at 50.0 µM), 71.7% (active); in test [4] (setting [7]), 33%; in test [4] (setting [8]), 72% (active); in test [4] (at 50.0 µM) it was 39.4%. Further, the growth inhibition in test [5] (setting [7]) was 30%; in test [5] (setting [8]), 98% (active); in test [5] (at 50.0 µM), 37%; in test [6] (setting [7]) it was 33%; in test [6] (setting [8]), 37%; in test [6] (at 50.0 µM), 87% (active).

For the origin of these results see PubChem BioAssay (NCI).
